# High-throughput results (PubChem BioAssay)
# LDHA inh: blocks human lactate dehydrogenase A. 480,000 compounds, 0.15% hits. purified LDHA, NADH/diaphorase-resazurin fluorescence; stronger effect = lower value. activity change, % (values are at about 110 or 230 µM); in the data active means activity change below about -30%; inconclusive means mostly about -25% to -30%
#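 Resorufin fluorescence (ex540/em590), read at 0 and 20 min after diaphorase/resazurin addition, reports the NADH left after a 5 min room-temperature reaction of 2 nM human LDH5 with 0.06 mM NADH and 0.2 mM pyruvate.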
# Nrf2 ARE act: activates Nrf2 signaling. AREc32 ARE-luciferase reporter (MCF7-derived line), luminescence, 24 h. Potency, µM (series often up to 46.1 µM), hits mostly activators. 410,000 compounds, 0.31% hits; further: nearly all actives have a fitted effect of over 65% in size
#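 Luminescent ARE reporter assay in AREc32_Fluc cells: overnight plating at 37 deg C, 24 hr compound incubation, Steady-Glo added, 30 min RT before reading.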
# Nrf2 block: inhibitors of Nrf2 signaling | Potency, µM (doses to about 46 µM), most hits filed as inhibitors | AID 504444 | A549 ARE-Fluc reporter, luciferase luminescence, 18-24 h | 360,000 compounds, 2.1% hits; further: nearly all actives have a fitted effect of over 60% in size
#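 Cells were seeded and rested 2 h, then exposed to compounds for 18-24 h. CellTiter-Fluor was read first as a viability measure. BugLite was added 15 min before the final luminescent read of ARE-luciferase activity in A549 cells.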
# A549 tox: kills or reduces viability of A549 cells in Nrf2 counter-screen; A549 ARE-Fluc cells, CellTiter-Fluor viability, 18-24 h; Potency, µM (highest dose often 46 µM), hits mostly inhibitors; 390,000 compounds, 0.16% hits
#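 A549 ARE_Fluc cells in 5% FBS OPTI-MEM were exposed to compounds in concentration-response for 18-24 h at 37 deg C. Viability was read by CellTiter-Fluor fluorescence (Ex 405/Em 525) after 30 min, before the luciferase read.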
# ERG Ets-DNA blk: blocks human ERG Ets domain binding to DNA; fluorescence polarization, His-ERG Ets domain / labelled DNA; AID 624246; P11308; 370,000 compounds, 0.028% hits; Potency, µM (highest dose often 76.9 µM), actives largely listed as inhibitors; active means well fitted inhibition curve with a large enough effect in the polarisation, with a control signal flat; inconclusive means small, poorly fitted or top-dose-only effect, or effect the other way, or a change in a side signal; inactive means no such curve, though single readings can be large or run the other way; the % refers to the polarisation;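 further: polarization taken with two DNA probes labelled with fluorescein and Texas red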
# Target sequence (P11308 whole entry, looked up, the tested form may be a part): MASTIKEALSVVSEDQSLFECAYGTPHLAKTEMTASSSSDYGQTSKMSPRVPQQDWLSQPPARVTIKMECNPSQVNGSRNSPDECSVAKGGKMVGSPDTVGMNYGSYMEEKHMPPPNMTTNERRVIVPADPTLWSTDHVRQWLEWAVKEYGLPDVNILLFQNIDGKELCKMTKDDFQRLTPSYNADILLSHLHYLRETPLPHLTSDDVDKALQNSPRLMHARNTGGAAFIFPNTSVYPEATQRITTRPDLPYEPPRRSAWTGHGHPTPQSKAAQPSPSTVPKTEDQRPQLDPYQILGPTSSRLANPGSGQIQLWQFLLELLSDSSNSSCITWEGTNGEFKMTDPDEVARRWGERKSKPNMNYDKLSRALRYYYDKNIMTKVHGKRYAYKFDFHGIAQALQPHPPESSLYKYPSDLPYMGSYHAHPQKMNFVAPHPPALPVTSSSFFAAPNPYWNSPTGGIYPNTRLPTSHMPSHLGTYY
#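 His-tagged ERG Ets domain (1 uM in the protein solution; 300mM KCl, 50mM Tris-HCl, 1mM EDTA, 1mM DTT, pH 7.5) received compound, then a probe mix of 5 nM fluorescein-DNA and 100nM Texas-615-DNA. Fluorescence polarization was read for both dyes.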
# ALOX12 inh: inhibitors of human 12S-lipoxygenase ALOX12; P18054; purified 12hLO, xylenol orange hydroperoxide absorbance; Potency, µM (highest dose often 108 µM), usual class: inhibitors; 580,000 compounds, 1.1% hits; AID 1671190
#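 Hydroperoxide product was detected by ferrous iron/xylenol orange as the 573 to 405 nm absorbance ratio. Arachidonic acid at 40 uM (final) was turned over for 30 min at room temperature by 150 nM human 12hLO, pH 7.0 Hepes buffer, after 15 min compound preincubation.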
# Numbers stand for hits; - = inactive; ? = inconclusive; . = no result given; [ ] = another dose, or the depositor's remark. Compounds with a hit are over-represented: about 2.7% of the library has one in this group of screens. Unless noted, the call rests on the fitted dose curve; in most records, active means well fitted curve in the direction sought with a large enough effect; inconclusive means small, poorly fitted or top-dose-only effect, or another doubt; inactive means no such curve, though single readings can be large; an effect the other way counts as inactive or inconclusive.
SMILES,LDHA inh,Nrf2 ARE act,Nrf2 block,A549 tox,ERG Ets-DNA blk,ALOX12 inh
CCOC(=O)CSC1=Nc2ccccc2C2=NC(CC(=O)NCc3ccccc3)C(=O)N12 (stereo not given),-,-,-,-,-,10µM
c1ccc(-c2csc(-c3ccncc3)n2)cc1,-,-,-,-,-,-
Cc1ccc(NC(=S)NCCc2c[nH]c3ccccc23)cc1,-,-,-,-,-,?
O=C(c1cccs1)N1C[C@@H](n2cc(C3CC3)nn2)[C@H](O)C[C@@H]1c1ccc(Cl)cc1,-36,-,.,.,.,?
CCn1c(C)cc(C(=O)COC(=O)c2c(C)nn(Cc3ccc(C)cc3)c2Cl)c1C,-,.,.,.,.,?
CC1(C)N=C(SCC(=O)Nc2ccc(Cl)cc2)C(c2ccc(Cl)cc2)=N1,-,-,26µM,?,-,-
O=C(OCC(=O)N1CCOCC1)c1cc(-c2ccc(Cl)s2)nc2ccccc12,-,.,.,.,.,-
CN1C(=S)SC(C)(C)C1/[N+]([O-])=C/c1ccccc1 (stereo not given),-,.,.,.,.,?
Cc1ccccc1Cn1c(=O)n(CC2CCC(C(=O)N3CCC(C)CC3)CC2)c(=O)c2sccc21 (stereo not given),-,-,23.1µM,?,-,?
COc1ccc(CNC(=O)c2ccc3c(=O)n4c(nc3c2)CCCCC4)cc1OC,-,-,6.5µM,-,-,-
CC(C)Cn1c(N)c(C(=O)COC(=O)C2Cc3ccccc3CN2S(C)(=O)=O)c(=O)n(C)c1=O (stereo not given),-,-,21µM,-,-,-
Cc1cc(C)cc(-n2ccn(Cc3ccc(F)cc3)c(=O)c2=O)c1,-,-,23.1µM,-,-,?
COc1ccc(-c2ccc3[nH]c4c(c3c2)CCN2C(=O)[C@@H]([C@H](C)O)[C@@H](N(C)C(=O)Nc3cc(Cl)cc(Cl)c3)C[C@@H]42)cc1,-,-,.,.,.,?
COc1cc(Br)cc(/C=N/NC(=O)Cc2ccc(C(F)(F)F)cc2[N+](=O)[O-])c1O,-,-,16µM,?,-,-
Cc1c(C(=O)NNC(=O)c2csc(N3CCOCC3)n2)oc2ccc(Br)cc12,-,-,.,.,.,40µM
COCCCNC(=O)CCC(=O)NCCCOC,-,.,.,.,.,?
COc1cccc(N=Nc2ccc3cccnc3c2O)c1,-,-,-,-,-,?
COc1ccc(-c2cc(C(=O)N3CCCC(C(F)(F)F)C3)c3ccccc3n2)cc1 (stereo not given),-,-,-,-,-,-
COc1ccc([C@H]2C[C@@H](O)[C@@H](O)[C@@H]2NC(=O)c2nc3ccccc3s2)cc1,.,.,.,.,.,-
Cn1c2c(c3ccccc31)CN(C(=O)Nc1ccccc1F)CC2,.,.,.,.,.,-
CCCCC1=CC2=CC(=O)C(C)(OC(=O)C3CCCC3)C(=O)C2=CO1 (stereo not given),-,-,-,-,-,15.8µM
CN(c1ccc(F)cc1)S(=O)(=O)c1ccc(Cl)c(C(=O)Nc2ccc3c(c2)CCC3)c1,-,-,?,-,-,-
C/C=C/C=C\C(=O)Nc1cccc(C2=NOC3(C2)C[C@@H](C(N)=O)N(C(=O)c2cc([N+](=O)[O-])cc([N+](=O)[O-])c2C)C3)c1 (stereo not given in full),-,-,-,-,-,16µM
Cc1cc(=O)[nH]c(N/N=C/c2ccccn2)n1,-,-,-,-,-,-
Fc1cccc(/C=N/Nc2cc(C(F)(F)F)ccc2Cl)c1,-,.,.,.,.,?
SMILES,LDHA inh,Nrf2 ARE act,Nrf2 block,A549 tox,ERG Ets-DNA blk,ALOX12 inh
O=C(NC1CCCCCC1)c1ccc([N+](=O)[O-])s1,-,-,2.1µM,-,-,-
CCCNc1nc(-c2ccc3c(c2)CCCN3S(C)(=O)=O)cs1,-,.,.,.,.,?
Cc1ccc(CNC(=O)C(=O)NCC2OCCN2S(=O)(=O)c2ccc(Br)cc2)cc1 (stereo not given),-,-,16.4µM,-,-,-
Nc1c(C(=O)Nc2ccc(C(=O)O)cc2)sc2nc3c(cc12)CCCC3,-,-,?,-,-,17.8µM
N#C/C(=C/c1ccc(N2CCOCC2)o1)c1nc2ccccc2[nH]1,-,-,.,?,?,?
Cc1cccc(C(=O)N2CCN(c3ncnc4c3cnn4-c3ccccc3)CC2)c1,-,-,18.4µM,-,-,-
Cc1ccc(S(=O)(=O)Nc2ccc(C(=O)N3CCN(c4ccccc4O)CC3)cc2)cc1[N+](=O)[O-],-,-,14.6µM,-,-,-
COc1ccc(-c2cc(C(=O)NCC(=O)NC(C)C)c3ccccc3n2)cc1,-,.,.,.,.,-
Cc1cccc(NC(=O)C(C)OC(=O)C2=CN3CCS(=O)(=O)N=C3C=C2)c1 (stereo not given),-,.,.,.,.,?
NCc1cc(Cl)c2c(c1)OCCCO2,-,.,.,.,.,?
CC1CCC(NC(=O)c2cc3ccccc3c(Cl)n2)CC1 (stereo not given),-,.,.,.,.,40µM
c1cncc(-c2cc(-n3ccnc3)ncn2)c1,.,.,.,.,.,45µM
Cc1ccc(Cc2c(-c3ccco3)nc3c(C)cc(Br)cn23)cc1,-,?,.,.,.,14.1µM
COc1cc2ncnc(Nc3ccc(Cl)cc3F)c2cc1OC,.,.,.,.,.,20µM
COc1ccccc1-c1noc(CSc2nc3ccccc3o2)n1,-,.,.,.,.,-
O=C(COC(=O)c1cc([N+](=O)[O-])ccc1N1CCOCC1)c1ccc(Br)cc1,-,-,26µM,?,-,?
COc1ccc(C(C(=O)NC2CCCCC2)N(Cc2cccs2)C(=O)Cc2c[nH]c3ccccc23)cc1OC (stereo not given),-,-,23.1µM,?,-,-
CN(C)C(CNC(=O)c1cc(S(=O)(=O)N(C)c2ccc(F)cc2)ccc1Cl)c1ccco1 (stereo not given),-,-,-,-,-,-
N#Cc1ccc(OCC(O)CN2CCN(c3ncc(C(F)(F)F)cc3Cl)CC2)cc1 (stereo not given),-,-,18µM,-,-,-
CCOc1cc(CNc2ccc(N3CCOCC3)cc2)cc(Br)c1OCC,-,-,?,?,-,32µM
Cn1c(N2CCOCC2)c(/C=N/O)c2ccccc21,-,-,?,-,-,-
Cc1ccc(-c2nc3ccc(C)cn3c2Cc2ccsc2)cc1,-,-,.,.,.,?
Cc1oc2cc(OCC(=O)N3CCCC3)ccc2c(=O)c1Oc1ccccc1,-,.,.,.,.,?
O=C1CCCC2=C1C(c1ccc(F)cc1)C=C1c3cc4c(cc3CCN12)OCCCO4 (stereo not given),-,.,.,.,.,?
Cn1c(=O)c2sccc2n2c(CCCC(=O)N3CCN(c4ccccc4F)CC3)nnc12,-,.,.,.,.,-
SMILES,LDHA inh,Nrf2 ARE act,Nrf2 block,A549 tox,ERG Ets-DNA blk,ALOX12 inh
Cc1cccc2nc(-c3c(-c4ccc(Br)cc4)n(C)c(=O)n(C)c3=O)cn12,-,.,.,.,.,?
CC1=NN(c2nc(C)cc(C)n2)C(=O)C1Cc1ccc(Br)cc1 (stereo not given),-,.,.,.,.,-
Cc1ccc(SSc2cc(C)ccc2N)c(N)c1,-,-,?,-,-,10µM
CCCCC1=CC2=CC(=O)C(C)(OC(=O)CC)C(=O)C2=CO1 (stereo not given),-,-,-,-,-,35.5µM
COC(=O)c1ccc(-c2ccc(C(c3c(C)[nH][nH]c3=O)c3c(C)[nH][nH]c3=O)o2)cc1,-,-[9.22 µM],-,-,-,35µM
CN(C(=O)c1cccc(NC(=O)Cc2ccc([N+](=O)[O-])cc2)c1)C1CCCC1,-,-,23µM,-,-,-
